# The entries come from a sample that favours hits as a whole.
# DT40 TDP1 CPT – DT40-hTDP1 cell growth loss with CPT; 420,000 compounds, 12% hits; Potency, µM (titrated, usually from 46.2 µM), for inactives: at the top dose activity change, negative = growth inhibition, usual class: inhibitors; chicken DT40 Tdp1-/-;hTDP1 cells + 20 nM CPT, ATP luminescence, 48 h; note: potency is the fitted concentration of half-maximal effect; nearly all actives have a fitted effect of over 55% in size
#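 Cell growth measured by CellTiter-Glo luminescence after a minimum 48 h, 37 C compound exposure with 20 nM CPT in Tdp1-knockout DT40 cells stably expressing hTDP1, seeded 400/well; qHTS titration format.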
# HT1080NT lethal – kills 2HG-producing HT-1080-NT fibrosarcoma cells; Potency, µM (top dose mostly 46.1 µM), for the others: top-dose activity, negative = less viability, actives largely listed as cytotoxic; HT-1080-NT fibrosarcoma viability, CellTiter-Glo ATP luminescence, 48 h; AID 686970; 360,000 compounds, 1.6% hits;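 note: NT is the 2HG producing partner of a matched IDH1 knockdown line; potency is the fitted concentration of half-maximal effect; 0% = DMSO-treated cells and -100% = media-only wells without cells; nearly all actives have a fitted effect of over 55% in size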
#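 Fibrosarcoma NT cells, 750 per well in 5% FBS RPMI, were exposed to compound for 48 hours. Viability: CellTiter-Glo luminescence.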
# DT40 TDP1 no CPT – qHTS for Inhibitors of human tyrosyl-DNA phosphodiesterase 1 (TDP1): qHTS in cells in absence of CPT; DT40 Tdp1-/- hTDP1 cells, no CPT, ATP luminescence, 48 h; Potency, µM (series often up to 46.2 µM), for the others: at the top dose activity change, negative = growth inhibition, hits mostly inhibitors; 420,000 compounds, 15% hits; note: potency is the fitted concentration of half-maximal effect; nearly all actives have a fitted effect of over 55% in size
#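 No-CPT arm: Tdp1-/-;hTDP1 DT40 cells (400/well) plus compounds, incubated ≥48 hr at 37 °C. Readout CellTiter-Glo luminescence.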
# IL1B secr inh – inhibitors of inflammasome signaling (IL-1 beta secretion). activity change, % at 57.5 µM. AID 743279. 360,000 compounds, 4.7% hits. THP-1 LPS/ATP IL-1B secretion, AlphaLISA, 16 h; active compounds read low; in the data active = activity change below about -50%; inconclusive = mostly about -30% to -49%
#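 THP-1 cells pretreated 1 hr with compounds (up to 57.5 uM final), then stimulated with LPS (250 ng/mL final) plus ATP (1.25 mM final); secreted IL-1B measured by AlphaLISA after 16 hr, decreased signal indicating inhibition.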
# 12-LOX inh – blocks human arachidonate 12S-lipoxygenase | P18054 | Potency, µM (highest dose often 108 µM), without a hit: at the highest dose activity change, negative = inhibition, usual class: inhibitors | 580,000 compounds, 1.1% hits | purified 12hLO, xylenol orange hydroperoxide absorbance; note: potency is the fitted concentration of half-maximal effect
# Target sequence (P18054 whole entry, looked up): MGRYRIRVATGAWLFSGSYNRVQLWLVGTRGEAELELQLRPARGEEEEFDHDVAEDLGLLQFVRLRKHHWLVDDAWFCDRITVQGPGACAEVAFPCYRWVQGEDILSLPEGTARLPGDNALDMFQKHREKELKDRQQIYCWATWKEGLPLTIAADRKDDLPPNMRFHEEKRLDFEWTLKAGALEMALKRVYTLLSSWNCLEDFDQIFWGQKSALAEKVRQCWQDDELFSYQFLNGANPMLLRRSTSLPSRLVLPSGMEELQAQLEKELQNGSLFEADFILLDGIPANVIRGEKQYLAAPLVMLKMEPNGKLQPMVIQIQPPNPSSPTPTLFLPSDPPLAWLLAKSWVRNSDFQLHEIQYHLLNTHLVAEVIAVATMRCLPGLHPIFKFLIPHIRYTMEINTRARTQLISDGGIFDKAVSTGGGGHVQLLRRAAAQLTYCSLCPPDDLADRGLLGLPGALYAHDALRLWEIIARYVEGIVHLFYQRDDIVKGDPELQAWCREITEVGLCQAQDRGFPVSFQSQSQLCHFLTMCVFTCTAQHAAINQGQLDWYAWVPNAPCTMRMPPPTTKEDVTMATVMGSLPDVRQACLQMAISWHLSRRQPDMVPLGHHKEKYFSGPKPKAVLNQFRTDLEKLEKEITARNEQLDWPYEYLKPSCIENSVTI
#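 Purified human 12hLO at 150 nM in 25 mM Hepes, 0.01% Triton X-100, pH 7.0, preincubated 15 min at room temperature with compound. Reaction started with 40 uM arachidonic acid, 30 min at room temperature. Hydroperoxide measured by Fe-xylenol orange, 573/405 nm absorbance ratio.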
# HT1080 IDH1KD tx – toxicity to HT-1080 IDH1 knockdown cells (counter line). HT-1080 IDH1 knockdown viability, ATP luminescence, 48 h. Potency, µM (series often up to 46.1 µM), inactives show at the top dose activity, negative = toxicity, most hits filed as cytotoxic. 360,000 compounds, 2% hits;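 note: potency is the fitted concentration of half-maximal effect; 0% = DMSO wells and -100% = cell-free medium wells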
#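 Cytotoxicity counter-line: IDH1KD HT-1080, 48 h, CellTiter-Glo. Curves classed by r2, magnitude and activity.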
# * marks the source's active call; other numbers are inactive results; ? = inconclusive; . = no result shown; [ ] = another dose, or the depositor's remark. Unless noted, calls come from the whole dose curve; as a rule, active = well fitted curve in the direction sought with a large enough effect; inconclusive = small, poorly fitted or top-dose-only effect, or another doubt; inactive = no such curve, though single readings can be large; an effect the other way counts as inactive or inconclusive. Unless noted, % is set by controls: 0 for no effect and ±100 for the full control effect.
SMILES,DT40 TDP1 CPT,HT1080NT lethal,DT40 TDP1 no CPT,IL1B secr inh,12-LOX inh,HT1080 IDH1KD tx
COc1ccc(-c2cc(-c3cccnc3)c3cncn3c2)cc1OC,.,.,.,.,40.3%[176 µM],.
CCC1CN2CCc3cc(OC)c(OC)cc3C2CC1CC1c2cc(OC)c(OC)cc2CCN1C(=O)C(Cc1c[nH]c2ccccc12)NC(=O)OC(C)(C)C (stereo unspecified),6.51µM*,-12.8%,5.8µM*,-29.6,117.7%,-19.0%
CCOc1ccccc1/C=N/NC(=O)c1c(C)nc2ccc(Br)cn12,-1.4%,0.3%,-3.7%,31.1,16.3%,-5.8%
Cc1ccccc1OCC(O)CN1CCN(CC(O)COc2ccccc2C)C(C)C1 (stereo unspecified),?,25.9µM*,16.4µM*,-63.1*,-7.2%,?
CCCCc1nnc2c(N(C)S(=O)(=O)c3ccc(C)cc3)nc3ccccc3n12,-27.3%,-3.1%,?,21.6,-12.4%,11.3%
CCCN(CCC)c1nc(-c2ccccc2O)nc2ccccc12,.,.,.,.,-9.0%,.
O=C(Cc1csc2ccccc12)NCC1CC1,9.6%,9.6%,-7.4%,-1.4,?,0.2%
CCc1nc2ccc(C(=O)NCc3cccs3)cn2c1N(CC)CCOC,?,17.2%,?,-1.2,1.3%,8.7%
COc1ccc(Cl)cc1NS(=O)(=O)c1ccc(N2C(=O)C(C)CS2(=O)=O)cc1 (stereo unspecified),.,.,.,.,-44.2%,.
CCCC(C)C(=O)NCc1cccs1 (stereo unspecified),.,.,.,.,-5.9%,.
Cc1cccc(N2CC(C(=O)Nc3cccc(S(=O)(=O)N4CCCCC4)c3)CC2=O)c1C (stereo unspecified),18.4µM*,-22.1%[9.24 µM],?,-50.6*,1.1%,-13.8%
CC(C)N(Cc1ccccc1)C(=O)c1cnc2ccccc2n1,.,.,.,.,-7.3%,.
COc1cc(/C=N/NC(=O)c2ccccn2)ccc1OC(=O)c1ccc(Br)cc1,18.4µM*,-16.1%,?,0.0,0.0%,-4.3%
CCn1cc(C(=O)N2CCN(c3cccc(Cl)c3)CC2)c2cc(OC)c(OC)cc2c1=O,16.4µM*,?,23.1µM*,-2.4,-29.8%,?
O=C(COC(=O)c1ccc(Br)o1)Nc1cccc(S(=O)(=O)N2CCCCC2)c1,-2.6%,1.3%,-15.4%,-5.7,?,-1.6%
COc1ccc(CCN(C)c2ccc(S(=O)(=O)N3CCCC3)cn2)cc1OC,?,7.0%,?,0.1,2.2%,1.5%
COc1ccccc1C(=O)Oc1ccc(Cl)cc1,.,.,.,.,14.9%,.
CCOC(=O)c1c(C)[nH]c(C(C)=NNC(=O)c2cccs2)c1C,11.6µM*,-2.2%,6.51µM*,-7.9,-2.7%,-0.2%
CCc1ccc(/C=C(/C#N)C(=O)c2c(C)[nH]c3ccccc23)cc1,.,.,.,.,14.1µM*,.
COc1cccc(C2=CC(c3ccccc3O)NC(C)(C)N2)c1 (stereo unspecified),12.6µM*,.,15.8µM*,.,.,.
Cc1ccc(C(=O)N2CCc3ccc(NC(=O)Nc4ccc(C)c(F)c4)cc32)cc1,.,.,.,.,-14.3%,.
Cc1ccc(C[n+]2cccc(-c3ccccc3)c2)c(C)c1,1.16µM*,-25.8%,0.731µM*,-58.1*,-5.7%,?
Cc1ccc(NC(=O)CCN2C(=O)c3ccccc3Sc3ncccc32)cc1,16.4µM*,-1.3%,16.4µM*,22.7,-32.4%,-15.1%
CC(C)(C)c1nnc2sc(SCC(=O)c3ccc(Cl)cc3)nn2c1=O,-23.7%,16.1%,?,?,.,20.2%
COc1ccc(C)cc1S(=O)(=O)Nc1cccc(-c2ccc(N3CCCC3)nn2)c1,-23.9%,.,-24.5%,.,-11.5%,.
SMILES,DT40 TDP1 CPT,HT1080NT lethal,DT40 TDP1 no CPT,IL1B secr inh,12-LOX inh,HT1080 IDH1KD tx
CSCCC(NC=O)C(=O)NC(CC(C)C)C(=O)NC(Cc1ccccc1)C(=O)O (stereo unspecified),-3.9%,.,-3.4%,.,.,.
CN1C(=O)N(C)C2(CCN(CCOc3ccc(F)cc3)C2)C1=O (stereo unspecified),.,.,.,.,50.1µM*,.
COc1cccc(C2CC(=O)Nc3cc(OC)c(OC)c(OC)c32)c1OC (stereo unspecified),?,4.0%,?,9.8,153.8%,2.0%
Cc1ccc(-c2cc(C(=O)N3CCN(C)CC3)c3ccccc3n2)s1,.,.,.,.,-17.8%,.
COc1cc(/C=C2\SC(N)=NC2=O)ccc1OCC(=O)Nc1ccc(C)cc1,1.46µM*,1.8%,1.46µM*,-102.8*,10.2%,-0.3%
COCCn1c(SCC(=O)Nc2ccc(Cl)c(S(=O)(=O)N(C)C)c2)nc2ccccc21,?,-22.7%,16.4µM*,0.0,3.7%,-20.8%
CCCN(CCC)C(=O)Cn1c(=O)n(-c2cccc(C)c2)c(=O)c2c1c1cc(OC)ccc1n2C,14.6µM*,.,23.1µM*,.,0.0%,.
COC(=O)/C(C(C)=O)=C(\C=C\N(C)C)N(C)C,2.4%,8.5%,1.5%,19.5,-8.3%[57.4 µM],7.4%
O=C(Cc1n[nH]c(=O)c2ccccc12)Nc1ccccc1O,.,.,.,.,18.0%,.
CC(C)c1nn2c(=O)cc(COC(=O)c3cccc(NC(=O)COc4ccc(F)cc4)c3)nc2s1,13µM*,.,20.6µM*,.,-22.4%,.
CC(Sc1ncnc2c1cnn2-c1ccccc1)C(=O)NCC1CCCO1 (stereo unspecified),-22.0%,2.9%,-6.5%,10.6,15.2%,-14.4%
CC(C)C[C@@H]1CN=C(N)N1C[C@@H]1CCCN1C[C@H](C)N1C[C@@H](Cc2ccccc2)N(CCc2ccc(Cl)c(Cl)c2)C1=N,18.4µM*,0.2%,?,0.0,.,-2.7%
O=c1c2c(nc3n1CCCCC3)sc1c(O)c(Br)ccc12,-2.4%,-3.1%,-20.0%,3.4,?,-8.5%
O=C(NCc1ccccc1)C(c1ccco1)N1CCN(c2ccccc2F)CC1 (stereo unspecified),?,15.1%,?,-58.6*,1.5%,10.3%
Nc1c(C(=O)Nc2ccc(OC(F)(F)F)cc2)sc2nc(-c3ccncc3)ccc12,10.3µM*,.,6.51µM*,.,-15.5%,.
C[n+]1c2n(c3ccccc31)N=C(c1cc(C(C)(C)C)c(O)c(C(C)(C)C)c1)CS2,4.11µM*,23.1µM*,2.59µM*,-100.3*,28.2µM*,7.31µM*
O=C(NCC(c1ccco1)N1CCCCC1)c1ccc(COc2ccc(Cl)cc2)cc1 (stereo unspecified),20.6µM*,18.4µM*,13µM*,-75.5*,?,?
Cc1ccc(S(=O)(=O)c2cn(Cc3cccc(F)c3)c3cc(N4CCCC4)c(F)cc3c2=O)cc1,4.61µM*,.,5.17µM*,.,-6.1%,.
Cc1ccc(C2Cn3nnc(C(=O)N4CCN(C(=O)c5cc(Cl)ccc5F)CC4)c3CO2)cc1 (stereo unspecified),.,.,.,.,-6.3%,.

# From PubChem
